# PubChem BioAssay
# Activity calls are given as the source filed them. Unless noted, no rule for the calls is given here.
# Key:
# [1] = tested on: Wnt5a (protein binding on small-molecule microarray); test: small molecules binding Wnt5a protein – biophysical, small-molecule microarray, 635/667 nm fluorescence, primary screen (AID 1142); details: 635 nm fluorescence, higher = more signal;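 also: fluorescence read at 667 nm with signal to noise per printed feature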
# [2] = ATP-based viability of Huh7 replicon cells – cell-based, CellTiter-Glo luminescence, basal, 48 h, cytotoxicity control for HCV replication inhibitor project, primary screen (AID 1143); details: higher = more signal, called active from +8 up or from −8 down;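 also: Huh7 hepatoma cells carrying a hepatitis C replication reporter with no stimulus; test concentration not given here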
# [3] = Pseudomonas biofilm growth suppression – PAO1 strain, BacTiter-Glo luminescence, LB-PBS, primary screen (AID 1144); details: P. aeruginosa PAO1 biofilm, 12 h, higher = more signal
# [4] = basal CRE-LacZ reporter activity in PC12 – cell-based, unstimulated, primary screen (AID 1145); details: no forskolin, luminescence, 4.5 h, higher = more signal, called active from +8 up or from −8 down
# [5] = forskolin-driven CRE-LacZ activity in PC12 – cell-based, CRE-LacZ reporter, forskolin-stimulated, primary screen (AID 1146); details: luminescence, 4.5 h, higher = more signal, called active from +8 up or from −8 down;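 also: PC12 cells with 6xCRE LacZ reporter stimulated by forskolin 10 µM; beta-galactosidase reporter signal reflecting CREB driven transcription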
# [6] = molecular target: Streptavidin (Streptomyces avidinii) (UniProt P22629); test: compounds binding control protein streptavidin – biophysical, small-molecule microarray, 635/667 nm fluorescence, artefact control for SMM compound annotation, primary screen (AID 1147); details: higher = more signal;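 also: signal reflects streptavidin binding to arrayed compounds as a control protein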
# [7] = probe aInhba binding on compound microarray – biochemical, small-molecule microarray, 635/667 nm fluorescence, primary screen (AID 1148); details: higher = more signal;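 also: score merges 667nm spot fluorescence with signal-to-noise for antibody binding to printed compounds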
# Torsin-1A (Homo sapiens) [8] = molecular target: Torsin-1A (Homo sapiens) (UniProt O14656); test: TOR1A wild-type binding on microarray – cell lysate, small-molecule microarray, lysate, 635/667 nm, primary screen (AID 1149); details: COS7 hTOR1A-WT lysate, 635 nm fluorescence, higher = more signal
# Torsin-1A (Homo sapiens) [9] = molecular target: Torsin-1A (Homo sapiens) (UniProt O14656); test: torsin A mutant lysate binding on microarrays – cell lysate, small-molecule microarray, COS7 lysate, 635/667 nm fluorescence, primary screen (AID 1150); details: COS7 hTOR1A mutant lysate, 635 nm fluorescence, higher = more signal;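 also: score pools 667 nm emission and signal to noise measuring lysate protein binding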
# [10] = tested on: Sonic hedgehog protein (Shh); test: Sonic hedgehog microarray binding compounds – biochemical, small-molecule microarray, 635/667 nm fluorescence, primary screen (AID 1151); details: 635 nm fluorescence, higher = more signal;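 also: Shh protein binding to compounds spotted on small-molecule microarray slides; score combines spot fluorescence intensity with signal-to-noise across triplicate slides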
# [11] = optical density shifts of acrAB sulA E. coli – strain DRC41, OD650, 48 h, E. coli filamentation inducer project, primary screen (AID 1152); details: higher = more signal, called active from +8 up or from −8 down;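 also: E. coli MC1000 strain DRC41 lacking acrAB efflux pump and sulA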
# [12] = probe aLefty1 binding on compound microarray – biochemical, small-molecule microarray, 635/667 nm fluorescence, primary screen (AID 1153); details: higher = more signal;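 also: score merges spot fluorescence with signal-to-noise ratio from the scanned slide images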
# [13] = plasmodial surface anion channel blockers, osmotic lysis – cell-based, P. falciparum Indochina, OD700, 1 h, primary screen (AID 1154); details: P. falciparum Indochina infected RBC osmotic lysis, higher = more signal, called active from +8 up or from −8 down
# [14] = plasmodial surface anion channel blockers, osmotic lysis – cell-based, P. falciparum Indochina, OD700, 2 h, primary screen (AID 1155);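 also: lysis reports solute entry through the parasite surface anion channel PSAC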; details: P. falciparum Indochina infected erythrocytes, higher = more signal, called active from +8 up or from −8 down
# [15] = changes in parasitized red cell lysis, either direction – P. falciparum Indochina, OD700, 3 h, PSAC antagonist project, primary screen (AID 1156); details: P. falciparum-infected erythrocytes, osmotic lysis, higher = more signal, called active from +8 up or from −8 down
# [16] = plasmodial surface anion channel blockers, osmotic lysis – cell-based, P. falciparum Indochina, OD700, 18 h, primary screen (AID 1157); details: P. falciparum Indochina infected erythrocytes, osmotic lysis OD700, 18 h; higher = more signal, called active from +8 up or from −8 down
# [17] = S6 kinase pathway phospho-S6 level changes – cell-based, A549, cytoblot, luminescence, serum-stimulated, primary screen (AID 1158); details: 5 h, higher = more signal;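 also: serum-stimulated A549 lung adenocarcinoma cells; signal is phosphorylated S6 detected by cytoblot immunostaining with HRP secondary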
# [18] = molecular target: NADPH oxidase 2 (Homo sapiens) (UniProt P04839); test: compounds shifting NOX2 Amplex Red fluorescence – cell-based, HEK293-NOX2, PMA-stimulated, NOX inhibitor project, primary screen (AID 1159); details: 45 min, higher = more signal, called active from +8 up or from −8 down; also: test concentration not given here
# [19] = molecular target: NADPH oxidase 4 (Homo sapiens) (UniProt Q9NPH5); test: compounds shifting NOX4 Amplex Red fluorescence – cell-based, HEK293-NOX4, tetracycline-induced, NOX inhibitor project, primary screen (AID 1160); details: HEK293-NOX4, Amplex Red H2O2 fluorescence, 45 min; higher = more signal, called active from +8 up or from −8 down
# [20] = molecular target: NADPH oxidase 5 (Homo sapiens) (UniProt Q96PH1); test: compounds shifting NOX5 Amplex Red fluorescence – cell-based, HEK293-NOX5, NOX inhibitor project, primary screen (AID 1161); details: HEK293-NOX5, ionomycin, 45 min, higher = more signal
# Chain of NADPH oxidase 5 (Homo sapiens) (Q96PH1 whole entry, looked up): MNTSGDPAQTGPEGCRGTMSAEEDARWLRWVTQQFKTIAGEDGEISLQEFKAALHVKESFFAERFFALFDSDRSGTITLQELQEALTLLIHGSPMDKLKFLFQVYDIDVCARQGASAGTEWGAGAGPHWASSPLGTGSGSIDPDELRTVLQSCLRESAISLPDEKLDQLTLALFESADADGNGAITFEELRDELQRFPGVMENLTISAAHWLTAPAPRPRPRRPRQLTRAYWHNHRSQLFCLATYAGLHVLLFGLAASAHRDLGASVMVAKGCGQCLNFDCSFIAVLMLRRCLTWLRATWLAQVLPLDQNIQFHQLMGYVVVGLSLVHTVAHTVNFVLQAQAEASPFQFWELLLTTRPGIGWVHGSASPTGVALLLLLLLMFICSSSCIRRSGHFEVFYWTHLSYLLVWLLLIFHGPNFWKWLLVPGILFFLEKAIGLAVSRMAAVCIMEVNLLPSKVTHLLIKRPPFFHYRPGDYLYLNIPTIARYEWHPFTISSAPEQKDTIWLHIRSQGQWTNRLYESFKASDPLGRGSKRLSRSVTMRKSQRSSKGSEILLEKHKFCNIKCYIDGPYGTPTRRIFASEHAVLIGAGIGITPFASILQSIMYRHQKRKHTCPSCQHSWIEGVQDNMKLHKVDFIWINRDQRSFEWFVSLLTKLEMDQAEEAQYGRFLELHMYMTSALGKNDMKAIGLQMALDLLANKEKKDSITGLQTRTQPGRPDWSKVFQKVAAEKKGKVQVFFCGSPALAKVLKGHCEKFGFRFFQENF
# Chain of NADPH oxidase 4 (Homo sapiens) (Q9NPH5 whole entry, looked up): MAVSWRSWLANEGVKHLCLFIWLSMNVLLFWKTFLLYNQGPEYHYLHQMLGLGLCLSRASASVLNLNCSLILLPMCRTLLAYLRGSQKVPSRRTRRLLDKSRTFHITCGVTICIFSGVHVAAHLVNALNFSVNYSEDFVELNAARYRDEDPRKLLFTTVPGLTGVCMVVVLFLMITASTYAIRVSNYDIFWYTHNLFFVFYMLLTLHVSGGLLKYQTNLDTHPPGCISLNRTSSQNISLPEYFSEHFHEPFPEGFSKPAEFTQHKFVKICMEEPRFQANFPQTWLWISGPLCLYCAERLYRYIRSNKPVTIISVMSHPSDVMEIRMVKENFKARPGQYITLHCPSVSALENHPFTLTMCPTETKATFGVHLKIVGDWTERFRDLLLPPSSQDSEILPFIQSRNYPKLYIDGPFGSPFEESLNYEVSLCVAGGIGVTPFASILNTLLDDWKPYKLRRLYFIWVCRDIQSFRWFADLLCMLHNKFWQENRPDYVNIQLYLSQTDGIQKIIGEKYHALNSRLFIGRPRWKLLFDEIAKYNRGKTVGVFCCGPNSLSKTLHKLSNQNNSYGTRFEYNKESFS
# Chain of Torsin-1A (Homo sapiens) (O14656 whole entry, looked up): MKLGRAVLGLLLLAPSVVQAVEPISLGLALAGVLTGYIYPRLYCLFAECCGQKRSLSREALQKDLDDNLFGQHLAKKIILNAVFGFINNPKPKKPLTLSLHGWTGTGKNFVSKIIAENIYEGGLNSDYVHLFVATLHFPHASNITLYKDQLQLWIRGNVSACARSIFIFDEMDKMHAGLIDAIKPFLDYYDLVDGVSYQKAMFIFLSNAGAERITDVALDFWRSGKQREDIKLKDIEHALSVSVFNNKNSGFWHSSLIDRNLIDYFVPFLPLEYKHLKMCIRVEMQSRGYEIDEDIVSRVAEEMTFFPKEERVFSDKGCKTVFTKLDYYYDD
# Chain of Streptavidin (Streptomyces avidinii) (P22629 whole entry, looked up): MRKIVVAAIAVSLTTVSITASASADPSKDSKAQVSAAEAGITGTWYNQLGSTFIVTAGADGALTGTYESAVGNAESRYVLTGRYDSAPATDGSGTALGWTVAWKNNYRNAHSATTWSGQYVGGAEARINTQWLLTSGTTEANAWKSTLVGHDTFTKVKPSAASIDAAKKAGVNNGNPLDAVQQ
# Chain of NADPH oxidase 2 (Homo sapiens) (P04839 whole entry, looked up): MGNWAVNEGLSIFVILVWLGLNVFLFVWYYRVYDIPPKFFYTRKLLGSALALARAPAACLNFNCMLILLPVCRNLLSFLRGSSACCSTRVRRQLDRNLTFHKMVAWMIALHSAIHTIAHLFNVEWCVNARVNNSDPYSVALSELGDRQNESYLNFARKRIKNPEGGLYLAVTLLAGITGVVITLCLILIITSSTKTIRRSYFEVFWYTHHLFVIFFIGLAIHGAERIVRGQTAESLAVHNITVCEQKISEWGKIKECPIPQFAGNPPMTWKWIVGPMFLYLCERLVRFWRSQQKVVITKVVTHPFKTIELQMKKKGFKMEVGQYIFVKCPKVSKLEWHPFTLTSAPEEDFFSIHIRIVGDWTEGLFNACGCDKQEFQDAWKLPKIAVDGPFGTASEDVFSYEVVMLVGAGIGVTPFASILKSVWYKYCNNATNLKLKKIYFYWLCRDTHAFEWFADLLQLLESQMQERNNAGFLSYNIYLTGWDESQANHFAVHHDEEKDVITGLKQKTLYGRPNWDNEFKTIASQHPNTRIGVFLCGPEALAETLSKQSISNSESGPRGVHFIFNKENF
Compound,composite z-score [1],z-score [2],z-score [3],z-score [4],z-score [5],composite z-score [6],composite z-score [7],composite z-score (Torsin-1A (Homo sapiens) [8]),composite z-score (Torsin-1A (Homo sapiens) [9]),composite z-score [10],z-score [11],composite z-score [12],z-score [13],z-score [14],z-score [15],z-score [16],z-score [17],z-score [18],z-score [19],z-score [20]
C[C@H]1COC(=O)[C@@H]2CCCN2C(=O)[C@@H](C)COC(=O)[C@H](Cc2ccccc2)NC1=O,0.0398,0.257 (inactive),-0.0355 (inactive),-0.468 (inactive),0.574 (inactive),0.0706,-0.045,0.146,0.0507,0.515,-0.0891 (inactive),-0.394,0.115 (inactive),-0.29 (inactive),0.968 (inactive),0.22 (inactive),0.413,-0.45 (inactive),-0.114 (inactive),-0.272
CCOC(=O)NN=C1C[C@@H](O)[C@@H](O)[C@@H]2[C@@H]3C(=O)N([C@@H](C)c4ccccc4)C(=O)[C@@H]3CC[C@@H]12,0.229,0.261 (inactive),-0.353 (inactive),-0.475 (inactive),-0.14 (inactive),-0.468,-0.0313,2.58,2.5,1.37,-0.0718 (inactive),-0.0523,-0.308 (inactive),0.0095 (inactive),-0.611 (inactive),-0.0871 (inactive),-0.25,-0.819 (inactive),0.589 (inactive),-0.143
Cc1ccc(S(=O)(=O)N[C@@H]2COC(=O)[C@@H](C)COC(=O)CC=C[C@H]2C)cc1,-0.278,0.215 (inactive),-0.736 (inactive),-0.116 (inactive),-0.549 (inactive),0.095,0.0633,0.399,0.366,0.472,-0.891 (inactive),-0.103,0.124 (inactive),0.279 (inactive),-0.305 (inactive),-0.113 (inactive),-0.0223,-1.19 (inactive),-1.59 (inactive),-0.728
CCCNC(=O)OC[C@H]1O[C@H](CCON=C(C)C)C=C[C@@H]1Oc1ccc(OC)cc1,-0.0092,0.599 (inactive),-0.523 (inactive),-0.152 (inactive),-0.315 (inactive),0.102,-0.0791,-0.0198,-0.0963,-0.318,-1.21 (inactive),0.209,0.683 (inactive),0.411 (inactive),-0.551 (inactive),0.367 (inactive),-0.131,-0.278 (inactive),0.389 (inactive),-0.533
CCOC(=O)NN=C1C[C@@H](O)[C@@H](O)[C@@H]2[C@@H]3C(=O)N(c4cccc(Oc5ccccc5)c4)C(=O)[C@@H]3CC[C@@H]12,0.0449,-1.49 (inactive),0.362 (inactive),-0.201 (inactive),-0.252 (inactive),-0.343,-0.178,0.986,0.139,-0.438,-0.852 (inactive),-0.0984,0.999 (inactive),0.753 (inactive),0.471 (inactive),0.233 (inactive),-0.142,0.361 (inactive),-0.0548 (inactive),-2.88
CCOC(=O)[C@H](Cc1ccccc1)NC(=O)CCC1CC(OC(=O)NCCc2ccc(F)cc2)CC2(CCCC(COC(=O)NCCc3ccccc3OC)O2)O1 (stereo not given in full),0.359,-0.131 (inactive),0.248 (inactive),0.198 (inactive),-0.099 (inactive),0.536,-0.0897,0.196,0.721,1.54,-1.1 (inactive),-0.0075,0.425 (inactive),0.136 (inactive),-0.106 (inactive),0.174 (inactive),0.392,-0.106 (inactive),0.151 (inactive),0.294
CC(CCC(=O)OC[C@H]1O[C@H](C#Cc2ccccc2)C=C[C@@H]1Oc1ccc(C)cc1)=NO[C@H](C)c1cn([C@H](CO)Cc2ccccc2)nn1,-0.313,-0.874 (inactive),0.195 (inactive),0.15 (inactive),1.15 (inactive),0.0184,-0.149,-0.234,0.683,0.327,-0.757 (inactive),-0.243,14.6 (active),2.79 (inactive),1.47 (inactive),1 (inactive),-1.01,-1.26 (inactive),0.432 (inactive),0.32
CCCNC(=O)OC[C@H]1O[C@H](CCON=C(C)CCN2CCCc3nc(C)c(C)cc32)C=C[C@@H]1Oc1ccc(OC)cc1,0.146,-2.37 (inactive),-0.489 (inactive),2.72 (inactive),0.367 (inactive),0.668,0.0028,0.182,-0.0347,0.368,0.794 (inactive),-0.0061,5.53 (inactive),0.722 (inactive),0.99 (inactive),0.318 (inactive),-0.546,-0.995 (inactive),0.166 (inactive),-1.14
O=C1[C@H]2[C@H]3[C@H](O)[C@H](O)CC(=NOCc4ccccc4)[C@H]3CC[C@H]2C(=O)N1Cc1ccc2c(c1)OCO2,-0.0988,-1.96 (inactive),1.66 (inactive),-0.203 (inactive),-0.915 (inactive),0.484,-0.15,0.0874,0.172,0.394,-1.06 (inactive),-0.147,19.4 (active),2.12 (inactive),0.686 (inactive),0.599 (inactive),-0.702,0.414 (inactive),-0.0657 (inactive),-2.61
